# FBW7 act = human FBW7 E3 ligase activation, primary screen; normalized activity (activation), % at 26.1 µM; 650,000 tested, 0.13% active; AID 1259310; Q969H0; AlphaScreen FBW7–phospho-cyclin E peptide binding, activator screen; in the data active means normalized activity above about 1.9%;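 further: purified mutant Fbw7 with reduced substrate affinity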
# GPR151 ag = activators of human GPR151; PathHunter beta-arrestin GPR151 cells, luminescence; activation, % at 11.2 µM; AID 1508602; 650,000 tested, 1% active; in the data active means activation above about 4.9%;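 further: 0% = median of compound wells and 100% = cells with positive control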
# TEAD-YAP inh = TEAD-YAP interaction inhibition; HEK-TIYL cells, TEAD-Gal4/YAP UAS-luciferase luminescence; inhibition, % at 9.12 µM; 640,000 tested, 1.4% active; AID 1259422; in the data active means inhibition above about 32%;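 further: 0% = median of test compound wells and 100% = reference inhibitor wells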
# MITF inh = human MITF inhibition, primary screen; O75030; AlphaScreen MITF homodimerization, bead proximity signal; inhibition, % at 2.6 µM; 650,000 tested, 0.91% active; AID 1259374; in the data active means inhibition above about 50%;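 further: 0% = vehicle wells with protein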
# Target sequence (O75030 whole entry, looked up): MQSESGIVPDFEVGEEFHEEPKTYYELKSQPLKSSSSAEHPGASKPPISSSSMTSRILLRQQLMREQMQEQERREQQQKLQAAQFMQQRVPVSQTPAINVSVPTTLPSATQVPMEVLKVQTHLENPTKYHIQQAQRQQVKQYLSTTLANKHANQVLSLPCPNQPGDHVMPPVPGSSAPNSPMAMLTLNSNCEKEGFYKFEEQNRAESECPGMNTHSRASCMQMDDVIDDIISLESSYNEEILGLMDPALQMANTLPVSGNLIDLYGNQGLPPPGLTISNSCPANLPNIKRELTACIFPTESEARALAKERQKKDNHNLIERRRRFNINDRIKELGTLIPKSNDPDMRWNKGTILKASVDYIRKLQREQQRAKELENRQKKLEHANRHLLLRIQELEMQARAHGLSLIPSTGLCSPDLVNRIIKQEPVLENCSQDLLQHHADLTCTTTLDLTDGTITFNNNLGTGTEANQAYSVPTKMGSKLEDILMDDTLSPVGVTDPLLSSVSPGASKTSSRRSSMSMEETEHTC
# GPR151 conf act = confirmation of human GPR151 activators; 6,700 tested, under 10 active; shares compounds with GPR151 ag; GPR151 PathHunter beta-arrestin cells, luminescence, 90 min; % of EA-reagent control over plate median; activation, % at 11.2 µM;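 active means mean percent activation across replicates above the confirmation screen cutoff of 4.91%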
# GPR119 counter = counter-screen for GPR151 activators: effect on human GPR119 | 6,700 tested, 0.3% active | shares compounds with GPR151 ag | GPR119 PathHunter beta-arrestin cells, luminescence, 90 min; 0 = compound-well median, 100 = enzyme-acceptor control | activation, % at 11.2 µM;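 active means mean percent activation in the counterscreen above 29.09%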;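 further: counterscreen on off-target GPR119 to flag nonselective hits from the GPR151 activator screen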
# Starred values were filed as active, the others as inactive; nt = not tested or not shown; ! = repeats disagree. An excerpt weighted towards active compounds, which were near 3.4% of everything screened.
SMILES,FBW7 act,GPR151 ag,TEAD-YAP inh,MITF inh,GPR151 conf act,GPR119 counter
CCN1CCN(Cc2ccc(SC)cc2)CC1,0,1,4,39,nt,nt
O=c1c2ccccc2nc(/C=C/c2ccc3c(c2)OCO3)n1-c1ccccc1O,0,8.9*,-6,11,0,-5
Cc1ccc2nc(NC(=O)c3cccn(Cc4ccccc4Cl)c3=O)sc2c1,0,-1,-4,0,nt,nt
CC12C=CC(=O)C=C1CCC1C2CCC2(C)C(=O)CCC12 (configuration not stated),0,5.1*,-16,7,0,-6
CCOc1ccc(NC(=O)C(Cl)(Cl)Cl)cc1,0,-1,-6,6,nt,nt
O=C(Cc1ccccc1)N1CCN(Cc2csc(-c3ccccc3)n2)CC1,0,-1,3,2,nt,nt
O=C(COc1ccccc1)N1CCN(Cc2cccc(F)c2)CC1,0,-1,9,45,nt,nt
CC(C)P(=O)(Nc1ccccc1)C(C)C,0,8.0*,4,1,0,7
COc1ccc(C(=O)C2CCCN(C)C2)c(OC)c1 (configuration not stated),0,5.0*,3,35,0,-10
Cc1nn(Cc2ccccc2)c(C)c1C=O,0,5.1*,-9,-2,0,-1
CCOc1cc(CN2CCN(CCO)CC2)ccc1OC,1,-1,5,8,nt,nt
C=CCOC(=O)C1=C(C)OC(N)=C(C(=O)OCc2ccccc2)C12C(=O)Nc1ccccc12 (configuration not stated),0,6.3*,8,20,1,3
CCOC(=O)C1=C(C)OC(N)=C(C(=O)OCC)C12C(=O)N(CC(N)=O)c1ccccc12 (configuration not stated),0,9.6*,11,2,0,-5
CCN(CC)c1ccc(/C=C\[N+](=O)[O-])c(C)c1,0,6.7*,7,-10,1,18
Cc1cccc(N2C(=O)NC(=O)/C(=C\c3ccc(N(C)C)cc3)C2=O)c1,0,4,2,14,nt,nt
O=C(COc1ccc(Br)cc1)N1CCN(CC2CC=CCC2)CC1 (configuration not stated),1,9.7*,-1,16,0,-7
CCCN1CCC[C@@H]2Cc3[nH]ncc3C[C@H]21,0,7.8*!,-1,-1,1,-7
N/C(=N\[N+](=O)[O-])N/N=C\c1ccc(-c2ccccc2C(=O)O)o1,0,1,14,2,nt,nt
CN(C)CCOC(=O)C1CCCCCN1C (configuration not stated),0,1,-10,-3,nt,nt
COC(=O)C1CCCCC1c1nc(OC)cc(OC)n1 (configuration not stated),0,0,0,-3,nt,nt
COc1ccc(O)c(CN2CCN(Cc3cccc(Cl)c3)CC2)c1,0,1,-5,5,nt,nt
COc1ccc(CC(=O)N2CCC3(CC2)OCc2ccccc2O3)cc1,0,4,-14,19,nt,nt
O=c1c2ccccc2nc(/C=C/c2ccccc2Cl)n1-c1cccc(O)c1,0,-2,-6,3,nt,nt
O=C(c1ccc2c(c1)ncn2C1CCCCCC1)N1CCC2(CC1)OCCO2,0,0,-11,-1,nt,nt
Cc1ccccc1NC(=O)C1C(C)(C)C1(C)C,0,9.3*,6,0,0,7
SMILES,FBW7 act,GPR151 ag,TEAD-YAP inh,MITF inh,GPR151 conf act,GPR119 counter
COc1cc(OC)cc(C(=O)NC(=S)N2CC3CC(C2)c2cccc(=O)n2C3)c1 (configuration not stated),0,7.5*,1,-3,-1,2
CCOc1ccccc1NC(=O)N1CCC2(CC1)OCCO2,0,13*,8,11,-1,-2
Cc1ccc(C2=CCN(CC(=O)N3CCCCC3C)CC2)o1 (configuration not stated),0,1,-7,-2,nt,nt
Fc1ccc2c(c1)ncn2C1CCN(CC2COc3ccccc3O2)CC1 (configuration not stated),0,1,8,-8,nt,nt
C[C@H](N)[C@H](O)c1ccc(O)c(O)c1,0,5.7*!,-2,84*,1,5
OC1/C(=C/c2cccc(OCc3ccccc3)c2)N2CCC1CC2 (configuration not stated),0,5.9*,-37,5,0,4
CCOC(=O)CCCn1c(C(=O)OCC)c(C=O)c2ccccc21,0,6.3*,0,-11,0,13
COCCn1nnnc1C(c1ccc(F)cc1)N1CC=C(c2ccc(F)cc2)CC1 (configuration not stated),1,0,-19,38,nt,nt
Cc1cc(C)cc(CN2CCN(CC(C)C)C(CCO)C2)c1 (configuration not stated),0,1,8,6,nt,nt
CN(C)c1ccc(/C=C2/C(=O)NC(=O)N(c3ccccc3O)C2=O)cc1,0,0,0,-3,nt,nt
COc1cccc(CNCCc2cccc(Cl)c2)c1,0,-1,7,50,nt,nt
COc1cc(C2C([N+](=O)[O-])=C(N)Oc3c2c(=O)oc2ccccc32)ccc1O (configuration not stated),0,5.7*,26,3,0,-4
COc1cc(OC)c(OC)cc1CC1C(=O)N(C)C(=O)N(C)C1=O,0,-1,-2,19,nt,nt
CCOc1cccc(CNC2CN3CCC2CC3)c1 (configuration not stated),0,6.9*,4,-6,0,5
COc1cccc(CCNCc2cc(OC)c(OC)cc2[N+](=O)[O-])c1,0,8.4*,6,25,0,-6
CN1CCN(C(=O)C(O)(c2ccccc2)c2ccccc2)CC1,0,11*,-5,-4,0,1
Cc1cc(C)[n+]2ccc3ccccc3c2n1,1,-2,-1,9,nt,nt
CN1CCN(Cc2ccc(N(C)C)cc2)CC1,0,1,-6,-40,nt,nt
CN1CCN(Cc2ccccc2O)CC1,0,2,18,1,nt,nt
COc1ccc2oc3c(c2c1)NC(=O)CN=C3c1ccccc1,0,6.9*,-11,13,1,-1
N#Cc1c(Cl)c(Cl)nc(N2CCCNCC2)c1Cl,0,6.1*,0,-5,1,13
CC(C)N1CCC2(CC1)CC(=O)c1ccccc1O2,0,1,-4,11,nt,nt
CC1(C)C(c2ccccc2)=[N+]([O-])C(c2cccnc2)N1O (configuration not stated),1,6.2*,6,0,0,-7
